Laboratory results taken from ChEMBL document CHEMBL4513216, “Probing the Open Global Health Chemical Diversity Library for Multistage-Active Starting Points for Next-Generation Antimalarials” (ACS Infect Dis, 2020).
Screen size: about 69,000 compounds; about 8,600 (12%) showed an effect of 50% or more. The list comes from a sample in which strong results are over-represented; it also holds similar structures and randomly drawn compounds.

system: Plasmodium berghei; experiment: Screen against P. berghei liver stage (PbLuc), transformed with Luciferase, at 10uM; assay type: functional, HepG2; conditions: tested at 10 uM

Structure (SMILES)	INHIBITION [%]
Cc1cc(C(=O)N2CC[C@]3(C[C@@H](OCc4ccccn4)CO3)C2)c(C)o1	43.9
COc1ccc(CN2CCC=C(C(C)NC(C)=O)C2)cc1 (stereo not drawn)	83.2
Cc1ccc2oc(C(=O)N3CCCC(n4nc(C)nc4C)C3)cc2n1 (stereo not drawn)	-2.95
CCN(Cc1cnn(C)c1)S(=O)(=O)N1CCCC1c1ccco1 (stereo not drawn)	27.5
O=C(O)c1cc2c(nc1-c1cncnc1)CCN(C1CCOC1)CC2 (stereo not drawn)	37.8
COCC1CN(C(=O)c2cccc(C)n2)Cc2nccn2C1 (stereo not drawn)	24
COc1ccc(Br)c(NC(=O)NCc2ncnn2C)c1	13.8
CN(C)C(=O)N1CCC2(CC(=O)N(c3ccc4c(c3)OCO4)C2)C1 (stereo not drawn)	-4.02
CCCC(=O)N1CC[C@@H]2[C@H](CC1)N(Cc1cccnc1)CCS2(=O)=O	-1.53
Cc1nc(NC(=O)NCc2nc3cccc(C)c3n2C)oc1C	38.6
Cc1cc(C(=O)N(C)C)nc(C2(C)CCCN2c2ccccc2)n1 (stereo not drawn)	23.9035
CC(CCc1ccccc1F)C(=O)NS(=O)(=O)N(C)C(C)C (stereo not drawn)	80.9
CCOC(=O)C1CCN(C(=O)CN2CCCC2c2cc(C)no2)CC1 (stereo not drawn)	-15.1
CN(C)CC(=O)N1CCc2ncnc(-c3ccoc3)c2CC1	23.1
O=C(NCCc1ccc(I)s1)N1CCC1	-7.31
Cc1ccc(CN2CC[C@@H](N3CCOCC3)[C@@H]2Cc2cccnc2)o1	12.1
Cc1nn(C)cc1-c1cc(C(F)(F)F)nc(NC2CCN(C)CC2)n1	40.5
COc1cccc(F)c1-c1c[nH]c(C)n1	11.8
Cc1cc2c(=O)n3c(nc2s1)CCN(Cc1ccncc1)CC3	58.6
CS(=O)(=O)NCc1cnc2n1CCN(Cc1ccccn1)CC2	41.2
CNC(=O)[C@H]1C[C@H]2OCC[C@H]2N(CC2CCOCC2)C1	10.5
Cc1nn(C)c(C)c1C1CCCN1C(=O)c1ccnc(N(C)C)c1 (stereo not drawn)	-4.16

Structure (SMILES)	INHIBITION [%]
O=C(c1cc(F)ccc1F)C1CCN(C(=O)c2ccco2)CC1	-98.8
Cc1nn(-c2ccccc2)nc1C(=O)NCC(c1ccco1)N(C)C (stereo not drawn)	8.48
COCCNC(=O)CCNC(=O)c1ccc(N2CCC(C)=N2)cc1	40.2
Cc1ccoc1C(=O)N1CC[C@H]2[C@H](C[C@@H](CN3CCCC3)N2C)C1	47.4
Cc1cc(NCCCOC(C)C)c2nncn2n1	13.4
Cc1ccc(NC(=O)N(CCO)Cc2ccsc2)cc1	-71.5
CCC(NC(=O)NCC(=O)Nc1ccc(F)cc1)c1ccncc1 (stereo not drawn)	58.3
Cc1nc(C)n(CC2CCCN2Cc2coc(-c3cccs3)n2)n1 (stereo not drawn)	22.6
Cc1cc(C)cc(Nc2nc(C)cc(=O)n2CC(=O)NC(C)C)c1	34.6
c1cnc(N2CCc3onc(CN4CCCC4)c3C2)cn1	37.5
Cc1cc(C(=O)CN2C(=O)c3ccccc3CS2(=O)=O)c(C)[nH]1	56.4
CC1CCN(c2ccc(NC(=O)CCn3cccn3)cc2)CC1	11.3
CCS(=O)(=O)N1CCc2ccc(NC(=O)NCc3ccccc3)cc21	-23.5
CCS(=O)(=O)c1ccc(N2CCC(N)CC2)cc1	12.2
COc1ccc(NS(=O)(=O)C=c2[nH]c(=O)n3cccc3c2=O)cc1Cl	86.4
CCOC(C)c1noc(CN2CCN(Cc3ccno3)CC2)n1 (stereo not drawn)	33.4
Cc1sc2nc(CCN)nc(N3CC(N4CCCCC4)C3)c2c1C	86.9
O=C(c1cccnc1)N(CCO)Cc1cc(Br)ccc1F	-5.1
Cc1ccccc1-c1cc(CC2(C(=O)O)CCOCC2)on1	-21.4
O=C(c1ccc(F)c(F)c1)N1CCCSCC1CN1CCCC1 (stereo not drawn)	25.3
Cn1ccnc1CN1CCN(Cc2noc(-c3ccccc3)n2)CC1	24.4
Cc1cc(NCCc2nnc(N)s2)nc(-c2ccccc2)n1	-13.3

Structure (SMILES)	INHIBITION [%]
CC(=O)c1ccc(C(=O)N2C[C@H]3CC[C@@H](C2)N(CC2CCC2)C3)s1	-92.2
Cc1nc(C)c(C(=O)N2Cc3ccccc3OCC2Cn2ccnc2)o1 (stereo not drawn)	25.8
CNC(=O)c1cccc(CCNC(=O)N2CCc3ccccc3C2)c1	3.73
CC(=O)Nc1cccc2c1ccn2CC(=O)Nc1ncc[nH]1	25.8
CN1C(=O)c2cccc(NC(=O)c3ccc4c(c3)OCCO4)c2C1=O	8.46
COCC1(C(=O)N[C@H]2CN(c3nnc(C)s3)C[C@@H]2C2CC2)CCC1	64.4
CNc1nc2c(s1)C(=O)CN(C(=O)NCc1ccccc1)C2	42.9
NC(=O)Cn1c(CO)cnc1SCC(=O)NCc1ccccc1	15
COc1cc(CNCc2ccco2)ccc1OCCO	10.6
Cc1cncc(NC(=O)c2ccc(CN3CCC(CO)CC3)cc2)c1	-12.4
COc1nn(C)cc1C(=O)N1CCC(c2ccccc2)C1 (stereo not drawn)	11.8
Cc1cc(CC(C)Nc2ncc(C)c(N(C)C)n2)[nH]n1 (stereo not drawn)	63.7
COc1ccc(-c2ccccc2CCN)c(OC)c1OC	50.8
CN(C(=O)Nc1cccnc1)C1CCN(c2ccc(Cl)cc2)CC1	60.4
Cc1nc(CN2CCCC(N(C)Cc3cnn(C)c3)C2)no1 (stereo not drawn)	5.48
O=C(NC1CCCC1)c1cc(C2CCCNC2)n[nH]1 (stereo not drawn)	9.98
NC(=O)c1ccc(-n2ccnc2C2CC2)cc1N1CCCC1	36.3
Cc1ccc(CN2CCCn3c(nc(Cn4ccnc4)cc3=O)C2)o1	10
CN(C)CCOCc1nnc2n1CCN(Cc1ccco1)C2	-13.7
Cc1cc(C)n(-c2cncc(N3CCN(C(=O)C(C)C)CC3)n2)n1	14
CCc1ncc(C(=O)N2CCCOC(Cn3cccn3)C2)cn1 (stereo not drawn)	40.2
NC(=O)c1ccc(N2CCCCC2)c(NC(=O)c2cc(F)ccc2F)c1	93.1

Structure (SMILES)	INHIBITION [%]
CC1(C)CN(CCC(=O)NCc2cccc(Cl)c2)CC[C@]1(C)O	24.2
COc1ccc(C2(NC(=O)CCn3cncn3)CCCCC2)cc1	62.6
Cc1nc(N(C)C2CCCCC2)ncc1C(C)NC(=O)c1cscn1 (stereo not drawn)	59.2
Cn1ccnc(Nc2ccc3c(c2)CCN3C(=O)c2ccoc2)c1=O	-21.6
N#Cc1ccccc1N1CCCN(CC(=O)Nc2ccc(Cl)cn2)CC1	37.7
CCOC(=O)c1ccc(N2CCN(Cc3c(C)nn(C)c3Cl)CC2)nc1	74.9
Cc1nc(COc2ccc(OC3CCCCNC3=O)cc2)oc1C (stereo not drawn)	64.9
CCOC[C@@]12CCC[C@@H]1CN(C(=O)COc1ccccc1OC)C2	10.4
Cn1ccnc1CC1CCCN(C(=O)NCCOc2cccnc2)C1 (stereo not drawn)	44.5
CSCc1cc(F)ccc1CNC(=O)N1CCC[C@@H]1CO	31.9
Cc1nn(C)cc1CN(Cc1ccccn1)Cc1ccccc1Cl	48
Cc1ccc(NC(=O)Nc2c[nH]c(=O)[nH]c2=O)c(Cl)c1	3.77
O=C(Nc1ccc(CCN2CCC(O)CC2)cc1)C1CCCOC1 (stereo not drawn)	20.06
CSc1ccccc1CN1CCn2nc(CNC(C)=O)cc2C1	55.4
Cc1occc1C(=O)N1CCC2(CC1)CC(OCc1ccccn1)CO2 (stereo not drawn)	31.1
Cc1ccc(CN2CCCC3(CCN(Cc4ccoc4)CC3)C2)cc1	82.8
CC(C)CC(C)N(C)Cc1nnc(-c2ccco2)o1 (stereo not drawn)	-17.5
COc1ccccc1CN1CCC(Cc2cnc(CN(C)C)cn2)CC1	8.12
Cn1cc(CN2CCS(=O)(=O)C(C)(C)C2)cn1	44.3
CC(=O)c1c(C)nn(S(=O)(=O)c2ccc(Cl)cc2)c1C	-16.6
COc1ccc(CN2CCn3c(C(=O)N(C)C)cnc3C2)cc1	26.4
CS(=O)(=O)CCN1C[C@H](NC(=O)c2cnc(O)cn2)[C@@H](C2CC2)C1	-3.43

Structure (SMILES)	INHIBITION [%]
Cc1cnccc1CN(C)C(=O)C(C)(C)NC(=O)c1cccs1	37.9
Cc1nn(-c2ncccn2)c2c1C(c1cnn(C)c1)SCC(=O)N2 (stereo not drawn)	61
Cc1c(C2c3nc[nH]c3CCN2CCOCc2ccccc2)cnn1C (stereo not drawn)	27.5
Cn1ccnc1C(NCc1csc(Br)c1)c1ccccc1 (stereo not drawn)	51.6
O=C(NCCN1CCOCC1)c1ccc(-c2ccc(F)cc2)nc1O	61.2
COC(=O)[C@H](C)NC(=O)Cn1ccc2ccc(F)cc21	50.8
CCO[C@@H]1CC[C@H]2[C@H]1OCCN2CC1CCOCC1	27.6
CCN(CC)CC1CCN(Cc2ncc(C(C)(C)C)o2)CC1	47.4
CCCc1nc(N2CCCC(CCOC)C2)c2cnn(C)c2n1 (stereo not drawn)	40.6
O=C(NCC(=O)N1CCCCC1)c1ccoc1	17.3
NC(=O)COc1ccc(CNCc2ccc(F)cc2F)cc1	6.8
COc1ccc(-n2cc3[nH]c(=O)n(C(C)C)n3c2=O)cc1	-12.5
CCOCCCC(=O)Nc1cccnc1-n1ccnc1C	7.92
Cn1ncc(C(=O)N2CCOCC2)c1Cl	0.57
O=C(Cc1cn2ccccc2n1)N1CCCC(n2cccn2)C1 (stereo not drawn)	21.5
N#Cc1c(F)cccc1N1CCCC(C(=O)Nc2nccs2)C1 (stereo not drawn)	-1.85
CC(NC(=O)NCc1c(F)cccc1Cl)(C(=O)O)c1ccco1 (stereo not drawn)	14.1
CC(C)n1ccnc1C1CCCN(c2ccccn2)C1 (stereo not drawn)	24.6
O=C(c1ccc(N2CCOCC2)cc1)N1CCCC(n2ccnc2)C1 (stereo not drawn)	41.415
COc1cccc2c1OCC(NC(=O)NCCc1ccccn1)C2 (stereo not drawn)	59.1
